From PubChem BioAssay (NCI)
About 79,000 compounds went through this panel and 15% of them were active in at least one assay; those are over-represented in the sample as a whole. No stated cut-off is given here; in the data, active means growth inhibition above about 70%; inactive means the rest.

What was measured:
[1] = NCI Yeast Anticancer Drug Screen. Data for the rad50 strain (AID 155);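 further: 0% = growth of vehicle-only cultures of the same strain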; settings: S. cerevisiae rad50 strain growth inhibition; at 50.0 µM; active compounds read high
How it was run: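 A DNA repair-deficient yeast mutant serves as the test organism; compound-induced growth inhibition is calculated against vehicle-treated cells.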

[2] = NCI Yeast Anticancer Drug Screen. Data for the mec2-1 strain (AID 157); settings: S. cerevisiae mec2-1 strain, at 50.0 µM, active compounds read high
How it was run: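 Vehicle-treated cultures served as reference for growth inhibition of compound-exposed mec2-1 yeast.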

[3] = NCI Yeast Anticancer Drug Screen. Data for the sgs1 mgt1 strain (AID 161);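 further: 0% = growth of cultures given vehicle only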; settings: S. cerevisiae sgs1 mgt1 strain, at 50.0 µM, active compounds read high
How it was run: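 Genetically altered yeast, compound exposure, growth inhibition relative to vehicle.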

[4] = NCI Yeast Anticancer Drug Screen. Data for the cln2 rad14 strain (AID 165);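 further: 0% = growth equal to vehicle treated cultures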; settings: S. cerevisiae cln2 rad14 strain, at 50.0 µM, active compounds read high
How it was run: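 Each compound was tested on cln2 rad14 yeast. Inhibition of growth was calculated against vehicle-exposed controls.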

[5] = NCI Yeast Anticancer Drug Screen. Data for the bub3 strain (AID 167); settings: S. cerevisiae bub3 mutant strain, at 50.0 µM, active compounds read high
How it was run: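 Inhibition values come from growth of compound-treated mutant yeast normalised to vehicle-treated controls.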

[6] = NCI Yeast Anticancer Drug Screen. Data for the mlh1 rad18 strain (AID 175); settings: S. cerevisiae mlh1 rad18 strain growth inhibition; at 50.0 µM; active compounds read high
How it was run: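 Vehicle-treated cultures served as the reference for growth inhibition in a yeast strain carrying DNA damage repair alterations exposed to each compound.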

Measured: growth inhibition

CCCCCC(N)CC(=O)O (centres undefined)
inactive: [1] 8.95% | [2] -21.1% | [3] 4.25% | [4] 8.1% | [5] -2.25% | [6] 9.85%

CCC1(CCC(C)C)C(=O)NC(=O)N(C)C1=O (centres undefined)
inactive: [1] -6.05% | [2] -1.2% | [3] -1.75% | [4] -19.4% | [5] -11.3% | [6] -4.05%

O=C1NC2C(=CC(O)C(O)C2O)c2cc3c(cc21)OCO3 (centres undefined)
inactive: [1] 29.9% | [2] 44.2% | [3] 35.8% | [4] 47.1% | [5] 39.1% | [6] 37.2%

C=C(C(=C)P(=S)(C(C)C)C(C)C)P(=S)(C(C)C)C(C)C
inactive: [1] -8.65% | [2] -10.6% | [3] 4.75% | [4] 24.1% | [5] -7% | [6] -3.45%
